Molecules are shown by their SMILES. A structure can be active in one record and inactive in another. Active and inactive are the calls of the source. Rule for the calls: active = hit-call score of the fitted dose curve at least 0.9, where 1 is the maximum; inactive = score below 0.9.

The target of the assay is X-box-binding protein 1 (Homo sapiens) (UniProt P17861). Briefly: ATG_Xbp1_CIS: Attagene CIS-FACTORIAL HepG2 Assay for human X-box Binding Protein 1 (XBP1) (AID 2282972). The following applies: HepG2 XBP1 cis-element reporter, Attagene multiplex; actives raise or lower the signal. As for the experimental part: ATG_CIS is a cell-based, multiplexed-readout assay that uses HepG2, a human liver cell line, with measurements taken at 24 hours after chemical dosing in a 24-well plate.ATG_Xbp1_CIS is one of 52 assay component(s) measured or calculated from the ATG_CIS assay. It is designed to make measurements of mRNA induction, a form of inducible reporter, as detected with fluorescence intensity signals by Reverse transcription polymerase chain reaction (RT-PCR) and Capillary electrophoresis technology.Data from the assay component ATG_Xbp1_CIS was analyzed into 1 assay endpoint. This assay endpoint, ATG_Xbp1_CIS, was analyzed with bidirectional fitting relative to DMSO as the negative control and baseline of activity. Using a type of inducible reporter, measures of mRNA for gain or loss-of-signal activity can be used to understand the reporter gene at the transcription factor-level as they relate to the gene XBP1. Furthermore, this assay endpoint can be referred to as a primary readout, because this assay has produced multiple assay endpoints where this one serves a reporter gene function. To generalize the intended target to other relatable targets, this assay endpoint is annotated to the dna binding intended target family, where the subfamily is basic leucine zipper.
Chain of X-box-binding protein 1 (Homo sapiens) (P17861 whole entry, looked up): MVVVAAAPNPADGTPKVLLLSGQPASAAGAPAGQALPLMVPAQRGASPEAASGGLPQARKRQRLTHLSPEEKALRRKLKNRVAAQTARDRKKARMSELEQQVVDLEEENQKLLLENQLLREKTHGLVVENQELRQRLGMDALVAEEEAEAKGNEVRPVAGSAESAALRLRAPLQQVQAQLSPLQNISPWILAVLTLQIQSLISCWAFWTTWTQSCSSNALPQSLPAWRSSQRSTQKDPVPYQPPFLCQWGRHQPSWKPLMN
Human liver HepG2 cells are transiently transfected with multiple reporter transcription units (MRTUs) in 6-well plates using FuGene 6 reagent (Roche; 3 ml FuGene/1 mg DNA). The MRTU constructs are regulated by a cis-regulating element (promoter). […] A major difference between the CIS and TRANS system is that in CIS activities of endogenous TFs are measured, whereas the TRANS assay evaluates changes in activities of exogenous, chimeric NR-Gal4 proteins. […] At the end of 24 hour incubation, total RNA was isolated using TriZol reagent (Invitrogen). The isolated RNA is then reverse-transcribed using oligo(dT) primer and Mo-MLV reverse transcriptase (Invitrogen) with DNAse I (Ambion) treatment for 30 min. The one-tenth of the produced cDNA was amplified by PCR using Taq DNA polymerase (Invitrogen) and two reporter sequence-specific primers. The PCR products were fluorescently labeled by primer extension with 6-arboxyfluorescein (6-FAM) 5'-labeled reporter sequence-specific primer (2 min at 95 C, 20 s at 68 C and 10 min at 72 C) and these products were digested with 5U of HpaI (New England Biolabs) for 2h at 37 C. The fragments were purified using Qiaquick PCR columns (Qiagen), analyzed on an ABI 3130xL genetic analyzer (Applied Biosystems) with peak positions identified by using a set of X-rhodamine (ROX)-labeled MapMarker1000 molecular weight standards (BioVentures). The raw capillary electrophoresis data was processed using Attagraph software (Attagene).
For the compound `CCCCOC(=O)c1ccc(O)cc1`, the result was inactive and the AC50 is 107 µM (active).

As to `CCCCCCCCN(C)CCCCCCCC`, the call was inactive. As for `O=c1ccc2ccccc2o1`, the result was inactive. `Cc1occc1C(=O)Nc1ccc(C(=O)N2CCC(F)(F)/C(=C\C(=O)N3CCC(N4CCCCC4)CC3)c3ccccc32)cc1`: the concentration at half-maximal activity (AC50) was 51.2 µM (active).

As for `O=C(OCCCCCCOC(=O)c1ccccc1)c1ccccc1`, the result was inactive. The same measure, in the same setting: under `O=C(O)c1ccccc1C(=O)OCc1ccccc1` stands “inactive”; under `CCCOC(=O)c1cc(O)c(O)c(O)c1`, “inactive”. On to `O=C(Nc1ccc(Cl)cc1)Nc1ccc(Cl)c(Cl)c1`, for which the AC50 was 5.26 µM (active). `O=C1c2ccccc2C(=O)N1CCc1noc(-c2ccc(CN3CCCCCC3)s2)n1`: the compound was called inactive.

Regarding `CC/C(=C(/CC)c1ccc(O)cc1)c1ccc(O)cc1`, the concentration at half-maximal activity (AC50) is 14.4 µM (active) [middle of 4 runs] and the outcome was inactive.

With `CC(C)(C)c1csc(-c2cc3cc(OCc4ccccc4CC(=O)O)ccc3o2)n1`, the AC50 was 50.2 µM (active). In the case of `Cc1cn([C@H]2C[C@H](N=[N+]=[N-])[C@@H](CO)O2)c(=O)[nH]c1=O`, the result was inactive. The same measure, in the same setting: under `OC12N=C(c3ccccc3)SC1Cc1cc(Cl)ccc12` (stereo not given) stands “inactive”. As to `CC(O)CC(C)(C)O` (stereo not given), the AC50 was 0.0122 µM (active) and the outcome was inactive.

`Cc1oc2c(NC(=O)c3c(Cl)cccc3Cl)cccc2c1C(C)(C)O`: the call was inactive. On to `CCCCCCCCCCCC[N+](C)(C)C`, for which the compound was classed as inactive and the AC50 is 33.4 µM (active). As to `CN1C(=O)N(c2ccccc2Br)Cc2cnc(Nc3ccc4c(c3)OCC(CO)O4)nc21` (stereo not given), the half-maximal activity concentration (AC50) was 9.79 µM (active). Turning to `Cc1cc(F)ccc1-c1cc(N2CC[C@@H](O)[C@H]2CO)ncc1N(C)C(=O)C(C)(C)c1cc(C(F)(F)F)cc(C(F)(F)F)c1`, the compound was classed as inactive. For `CN(C[C@@H](CC[N+]12CCC(C3CCCCC3)(CC1)CC2)c1ccc(Cl)c(Cl)c1)C(=O)c1cc(C(F)(F)F)cc(C(F)(F)F)c1`, the outcome was inactive. Turning to `OCCO`, the compound was called inactive. For `NCc1cccc(C2CCN(C(=O)c3ccc(C#Cc4ccccc4F)o3)CC2)c1`, the AC50 was 14 µM (active).

Regarding `O=c1c(-c2ccc(O)cc2)coc2cc(O)cc(O)c12`, the compound was called inactive. Still for that read-out and setting: under `Cc1ccc2oc(CN(Cc3ccccc3)C(=O)Nc3c(F)cc(F)cc3F)c(-c3ccc(Cl)cc3)c2c1` stands “inactive”; under `O=CCCCC=O`, “inactive”.

As for `COc1cc(C(=O)NC2CCN(C)CC2)ccc1Nc1ncc2c(n1)N(C1CCCC1)CC(F)(F)C(=O)N2C`, the AC50 was 2.31 µM (active). As to `CCOC(=O)O[C@H](C)OC(=O)c1ccc2c(c1)cc(C(=O)NC1CCN(C(C)C)CC1)n2Cc1cc(-c2ccc(Cl)s2)on1`, the result was inactive. On the same count and under the same terms, under `CCCCOC(=O)CC(CC(=O)OCCCC)(OC(C)=O)C(=O)OCCCC` stands “inactive”; under `CCN(Cc1cccc(S(=O)(=O)O)c1)c1ccc(C(=C2C=CC(=[N+](CC)Cc3cccc(S(=O)(=O)O)c3)C=C2)c2ccccc2S(=O)(=O)[O-])cc1`, “inactive”; under `Clc1cc(Cl)c2c(c1)N=C1CCCCCN1C2`, “inactive”. Turning to `O=C(O)Cn1c(=O)n(Cc2ccc(Br)cc2F)c(=O)c2ccc(Cl)cc21`, the compound was called inactive. On the same count and under the same terms, under `C[C@]12CC[C@@H]3c4ccc(O)cc4CC[C@H]3[C@@H]1CC[C@H]2O` stands “inactive”. Take `CCN(Cc1cccnc1)C(=O)c1cccc(Cl)c1[C@]1(C)C(=O)N(Cc2ccc(OC)cc2OC)c2ccc(Cl)cc21`: the AC50 was 4.01 µM (active). With `O=C1CCC(C2CCCCC2)CC1`, the outcome was inactive. With `C[C@]12CC[C@@H]3c4ccc(O)cc4CC[C@H]3[C@@H]1CCC2=O`, the result was inactive. On to `CC[C@H](NC(=O)c1cc(F)ccc1NS(=O)(=O)c1cccc2cccnc12)c1ccccc1`, for which the compound was classed as inactive. Same read-out and setting: under `O=C=NCCCCCCN=C=O` stands “inactive”.

By AC50 is commonly meant the concentration giving half of the maximal activity seen.
